Source: PubChem
This is a sample that favours compounds with a hit; in the whole collection about 2.6% have one here.
Cruzain Triton: blocks cruzain activity in presence of Triton detergent. Potency, µM, actives largely listed as inhibitors. purified cruzain, Z-FR-AMC fluorescence, 0.01% Triton. P25779. hit rate 0.43% among 200,000. AID 1478; also: nearly all actives have a fitted effect of over 40% in size
Target sequence (P25779 123-467 limits assumed): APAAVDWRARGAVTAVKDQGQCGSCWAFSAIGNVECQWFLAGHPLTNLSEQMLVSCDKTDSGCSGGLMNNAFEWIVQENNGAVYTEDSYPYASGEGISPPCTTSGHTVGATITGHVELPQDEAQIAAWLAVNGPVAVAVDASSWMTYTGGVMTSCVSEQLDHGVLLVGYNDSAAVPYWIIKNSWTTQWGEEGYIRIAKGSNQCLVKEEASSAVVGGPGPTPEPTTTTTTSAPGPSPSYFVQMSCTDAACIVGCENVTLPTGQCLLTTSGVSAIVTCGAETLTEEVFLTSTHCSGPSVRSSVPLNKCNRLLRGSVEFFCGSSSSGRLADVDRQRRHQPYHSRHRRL
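Purified cruzain (1.5 nM final) was preincubated with compounds for 15 min at room temperature in 100 mM sodium acetate pH 5.5, 5 mM DTT, 0.01% Triton X-100. Reaction started with 2 uM Z-FR-AMC; AMC fluorescence change over 60 s gave activity.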
Cruzain inh noDet: blocks cruzain activity in detergent-free assay; AID 1476; Potency, µM, most hits filed as inhibitors; P25779; hit rate 2.3% among 200,000; purified cruzain, Z-FR-AMC fluorescence, no detergent; also: nearly all actives have a fitted effect of over 40% in size
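Detergent-free condition (0.00005% Triton X-100) in acetate buffer pH 5.5 with DTT. 1.5 nM enzyme and compound were pre-mixed 15 min, then 2 uM Z-FR-AMC substrate added; reaction progress from fluorescence change between first and third reads (60 s).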
Numbers stand for hits; . = inactive; ? = inconclusive; ! = not active in a repeat. Calls follow the shape of the dose curve; as a rule, active = well fitted curve in the direction sought with a large enough effect; inconclusive = small, poorly fitted or top-dose-only effect, or another doubt; inactive = no such curve, though single readings can be large; an effect the other way counts as inactive or inconclusive.

SMILES	Cruzain Triton	Cruzain inh noDet
COc1ccc(CNc2ccnc(-c3ccoc3)n2)c(OC)c1	.	.
Cc1nnc(SCC(=O)Nc2nc(-c3ccccc3)cs2)n1N	.	.
O=C(N/N=C/c1cccc([N+](=O)[O-])c1)c1cc2c(ccc3ccccc32)o1	.	10µM
COc1ccc(CCNC(=O)c2sc3ccccc3c2Cl)cc1OC	.	.
CCOC(=O)c1c(-c2ccc(C)cc2)csc1NC1=NS(=O)(=O)c2ccccc21	.	7.9µM
CCc1nnc(NC(=O)[C@@H]2CCCN2S(=O)(=O)c2ccc3c(c2)OCCO3)s1	.	.
COc1cc(/C=C2/C(=N)N3C=CSC3=NC2=O)ccc1OCCCOc1ccccc1C	.	.
CCOC(=O)N1CCN(Cc2nc(N)nc(Nc3ccc(OCC)cc3)n2)CC1	.	.
Cc1ccc2nc(Nc3nc(C)cc(C(F)(F)F)n3)nc(C)c2c1	.	.
COc1ccc(/C=N/O)cc1COc1ccc(NC(C)=O)cc1	.	.
CC1Cc2ccccc2N1c1nc(C2CC2)nc2c1nnn2Cc1ccccc1 (stereo unspecified)	.	20µM
Cc1cc(Oc2ccc(C(C)(C)C)cc2)nc(N2CCOCC2)n1	.	?
N#Cc1c(NC(=O)CSc2nc3c(c(C(F)(F)F)n2)CCc2ccccc2-3)sc2c1CCCC2	.	7.9µM
COc1ccc(Br)c2c1-c1nc(NC(=O)c3ccc(F)cc3)sc1C2	.	.
Cn1c(CS/C(N)=N/N=C/c2ccccc2)c(Br)c(=O)n1-c1ccccc1	?	31.6µM
CCOC(=S)NC(=O)c1sc2ccccc2c1Cl	.	.
CN(C)S(=O)(=O)c1cccc(NC(=O)COC(=O)c2ccc(Br)o2)c1	.	.
Cc1ccc(C(=O)NC(=S)Nc2ccc(NC(=O)c3cccs3)cc2)cc1[N+](=O)[O-]	.	10µM
CCCCN1C(=O)C(NC(=O)c2cccnc2)(C(F)(F)F)C2=C1CC(C)(C)CC2=O (stereo unspecified)	.	.
CCOc1ccc(C(=O)Nc2cc(-c3cn4cccnc4n3)ccc2C)cc1OCC	.	.
Cc1ccc(S(=O)(=O)CCC(=O)OCc2ccc(Cl)cc2)cc1	.	.
CCCCOc1ccc(S(=O)(=O)Nc2ccc(-c3ccc(N4CCCCC4)nn3)cc2)cc1	.	32µM
COc1ccc(N2CCC(CNC(=S)Nc3cccc(OC)c3)C2)cc1 (stereo unspecified)	.	32µM
CCc1cc2c(=O)c(-c3cnn(-c4ccccc4)c3)coc2c(CN2CCOCC2)c1O	.	?
O=C(CN1C2CCC1CC(O)(c1cccnc1)C2)Nc1ccc2c(c1)OCO2 (stereo unspecified)	.	.
SMILES	Cruzain Triton	Cruzain inh noDet
O=Cc1ccccc1	.	.
Cc1cc2oc(=O)cc(CN3CCc4ccccc43)c2cc1Cl	.	?
Cc1ccc(NC(=O)Cn2c(=O)n(Cc3nc(-c4ccccc4)no3)c(=O)c3cc4c(cc32)OCO4)c(C)c1	.	.
NC(=S)N/N=C/c1cc([N+](=O)[O-])ccc1OCCOc1ccccc1	0.25µM	0.16µM
Cn1nnnc1SCCNCc1cccnc1	.	.
COc1cccc(S(=O)(=O)NCC(=O)Nc2ccc(C(C)(C)C)cc2)c1	.	.
COc1ccc(NC(=O)c2c(NC(=O)CNCc3ccco3)sc3c2CCC3)c(OC)c1	.	.
O=C(Nc1nc(-c2cc3ccccc3oc2=O)cs1)c1ccco1	.	.
O=c1cc(CN2CCN(c3ccccc3)CC2)c2c(ccc3ccccc32)o1	.	?
COc1ccc2[nH]cc(CCNc3ncnc4ccc(-c5cccnc5)cc34)c2c1	.	.
COc1ccccc1C(=O)Nc1ccc2oc(-c3cccc4c(Br)cccc34)nc2c1	.	1.3µM
O=C(NCc1ccc(OC(F)(F)F)cc1)C12CN(Cc3ccccc3)CC1C(c1cccc([N+](=O)[O-])c1)=NO2 (stereo unspecified)	.	20µM
CN(C)c1ccc(C(=C2C=CC(=[N+](C)C)C=C2)c2ccccc2)cc1	.	25.1µM!
O=[N+]([O-])c1ccc(Cl)c(/C=N/NC(=S)Nc2ccccc2)c1	.	25µM
Cc1cc2nc3c(=O)[nH]c(=O)nc-3n(CC(O)C(O)C(O)COP(=O)(O)O)c2cc1C (stereo unspecified)	.	.
COc1ccccc1NC(=S)NC1CCC(CC2CCC(NC(=S)Nc3ccccc3OC)CC2)CC1 (stereo unspecified)	.	4µM
CCOc1ccc(N(C)C(=O)C2CCN(S(=O)(=O)c3ccc4c(c3)CCCN4C(C)=O)CC2)cc1	.	?
CCNc1sc(C(=O)c2cccs2)c(N)c1C#N	.	.
CC1(C)CC(=O)C(=Cc2cn(CCC#N)nc2-c2ccc(F)cc2)C(=O)C1	.	.
COc1cc(C(=O)Nc2ccc3nc(SCc4ccc(C)cc4)sc3c2)cc(OC)c1OC	.	.
Cc1nn(Cc2ccc(Cl)cc2)c(C)c1NC(=O)CSc1nc2c(c(C(F)(F)F)n1)CCc1ccccc1-2	.	?
O=C(O)c1cccc(Cn2c(Cl)c(/C=N/NC(=O)c3ccccc3)sc2=O)c1	.	.
CCN(CC)S(=O)(=O)c1ccc(Cl)c(NC(=O)COC(=O)c2cc(-c3ccccc3Cl)nc3ccccc23)c1	.	10µM
CC1=NN2C(=N)/C(=C\c3ccc(SCc4ccccc4)o3)C(=O)N=C2S1	.	7.94µM
Cc1ccccc1NC(=S)NNC(=O)c1csc2c1CCC(C)C2 (stereo unspecified)	.	.
SMILES	Cruzain Triton	Cruzain inh noDet
O=C(CSc1nnc(-c2ccccc2)n1Cc1ccco1)Nc1ccc2c(c1)OCCO2	.	.
CC(=O)C1=C(C)NC(SCC(=O)c2ccc(C)cc2)=C(C#N)C1c1ccco1 (stereo unspecified)	.	.
Cc1cc(C)c2c(=O)n(CC(=O)NCCCN3CCN(c4ccccc4F)CC3)sc2n1	.	.
O=C(C(Cc1ccccc1)N1C(=O)C2C3C=CC(C3)C2C1=O)N1CCCCCC1 (stereo unspecified)	.	.
C=CCN(c1ccccc1OC)S(=O)(=O)c1cccc(C(=O)OCC(=O)c2c[nH]c3ccccc23)c1	.	.
COc1ccc(CNc2ccnc(-c3cccnc3)n2)c(OC)c1	.	.
COc1cc2c(cc1NC(=O)C1CCCO1)oc1ccccc12 (stereo unspecified)	.	.
CCn1cc(C(=O)O)c(=O)c2cnc(N3CCCC3)nc21	.	.
COc1ccccc1NS(=O)(=O)c1cc(NC(=O)Nc2cccc(C)c2)ccc1N1CCCCC1	.	5µM
CCN(C(=O)Cn1c(=O)n(Cc2ccc3c(c2)OCO3)c(=O)c2ccc(C(=O)NC3CCCCC3)cc21)c1cccc(C)c1	.	31.6µM
CCC(=O)N1CCc2cc(S(=O)(=O)N(CC)c3cccc(C)c3)ccc21	.	.
CCCCCCC(=O)NNC(=O)CC(=O)Nc1ccccc1C(=O)O	.	.
Cc1ccc(N2C(=O)CS(=O)(=O)C23C(=O)N(Cc2ccccc2F)c2ccccc23)cc1Cl (stereo unspecified)	.	1.3µM
Cn1c(C(=O)Nc2ccc3c(c2)OCCO3)cc2sccc21	.	?
CCCCOc1ccc2ccccc2c1C=O	.	.
Cc1cccc(N2CC(C(=O)Nc3nnc(SCC(=O)Nc4cc(C)on4)s3)CC2=O)c1 (stereo unspecified)	.	10µM
CCOC(=O)c1ccc(N2CCN(c3ccccc3F)CC2)c(NC(=O)Nc2ccccc2)c1	.	?
Cc1ccccc1-n1c(SCC(N)=O)nc2sc(-c3ccccc3)cc2c1=O	.	.
